RecA splice inh: Mtb RecA intein splicing inhibition. cell-free RecA intein splicing, fluorescence. inhibition, % (concentration not given with the values). 290,000 compounds, 0.75% hits; in the data active = inhibition above about 30%
Target sequence (P9WHJ3 whole entry, looked up, canonical isoform): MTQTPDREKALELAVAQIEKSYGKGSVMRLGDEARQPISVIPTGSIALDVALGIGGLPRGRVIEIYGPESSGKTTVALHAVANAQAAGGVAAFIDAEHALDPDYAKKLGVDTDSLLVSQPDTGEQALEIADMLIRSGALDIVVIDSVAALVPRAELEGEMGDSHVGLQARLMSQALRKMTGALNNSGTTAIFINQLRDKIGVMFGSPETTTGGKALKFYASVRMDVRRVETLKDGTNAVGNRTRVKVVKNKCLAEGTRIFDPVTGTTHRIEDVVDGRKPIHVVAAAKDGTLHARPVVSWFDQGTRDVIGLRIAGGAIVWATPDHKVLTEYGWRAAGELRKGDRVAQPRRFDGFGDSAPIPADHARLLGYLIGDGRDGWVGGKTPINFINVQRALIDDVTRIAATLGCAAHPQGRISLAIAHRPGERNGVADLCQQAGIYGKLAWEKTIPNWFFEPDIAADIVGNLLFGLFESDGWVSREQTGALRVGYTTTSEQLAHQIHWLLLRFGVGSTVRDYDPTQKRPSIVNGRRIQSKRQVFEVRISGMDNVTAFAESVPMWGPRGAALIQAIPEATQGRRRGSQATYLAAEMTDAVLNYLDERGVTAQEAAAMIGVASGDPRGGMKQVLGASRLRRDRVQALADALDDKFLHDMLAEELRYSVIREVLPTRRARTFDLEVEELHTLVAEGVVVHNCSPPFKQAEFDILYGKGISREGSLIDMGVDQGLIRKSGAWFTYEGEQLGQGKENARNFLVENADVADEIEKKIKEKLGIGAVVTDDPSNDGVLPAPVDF
CCHFV vOTU inh: blocks the CCHF virus ovarian tumor domain protease; CCHFV vOTU protease, Pep-AMC fluorescence; 370,000 compounds, 0.55% hits; inhibition, % at 11.5 µM; in the data active = inhibition above about 30%
Mtb FBA inh: inhibitors of M. tuberculosis fructose-bisphosphate aldolase | AID 588726 | 360,000 compounds, 2.3% hits | inhibition, % at 1 µM | purified M. tuberculosis FBA, fluorescence read-out | P9WQA3
GDH-TPI counter-1: inhibits GDH-TPI coupling enzymes, artifact for Mtb FBA screen | GDH-TPI coupled enzyme counterscreen, NADH absorbance | inhibition, % at 4.8 µM | 360,000 compounds, 1.2% hits; in the data active = inhibition above about 30%
Mtb FBA confirm: Mtb FBA inhibition, confirmed. shares compounds with Mtb FBA inh. purified M. tuberculosis FBA, fluorescence read-out. inhibition, % at 1 µM. 5,600 compounds, 78% hits. AID 651616
GDH-TPI counter-2: GDH-TPI inhibition counter-screen for FBA inhibitors; shares compounds with Mtb FBA inh; GDH-TPI coupled enzyme counterscreen, fluorescence; inhibition, % at 1 µM; 5,600 compounds, 81% hits; AID 652141; in the data active = inhibition above about 10%
Of the large screens only hits and unclear results are named; the others gave an inactive call (follow-up assays come after a bar, where shown). Most compounds without a hit are left out; they make up all but 4.2% or so of the library. Cut-off read from the data, not from the text of the source, unless noted: active = inhibition above about 27%; inactive = the rest.

COc1cccc(/C=C2\SC(N3CCC(C)CC3)=NC2=O)c1OC	none
COC(=O)c1sc2nc(C)cc(C)c2c1N	Mtb FBA inh 38 | Mtb FBA confirm inactive | GDH-TPI counter-2 inactive
COc1ccc2cc(C(=O)C3CCCN(C(=O)c4csnn4)C3)ccc2c1 (stereo not given)	Mtb FBA inh 96 | Mtb FBA confirm 44 | GDH-TPI counter-2 35
C=CCN1CCN(C(CC(C)C)c2nnnn2CCOC)CC1 (stereo not given)	none (no result: RecA splice inh)
COc1ccc(-c2cc(=O)oc3cc(OCC(C)=O)ccc23)cc1	none
O=S1(=O)CCOCCCN1Cc1ccc(Cl)cc1	none
COc1ccc2[nH]c3c(=O)n4c(nc3c2c1)SCCC4	Mtb FBA inh 71.2 | Mtb FBA confirm 103.5 | GDH-TPI counter-2 87.7
COc1ccc(CNC(=O)CCSCc2cccc(F)c2)cc1	none
COCCn1cc(C(=O)NCCCOC(C)C)c2c3ccccc3n(C)c2c1=O	Mtb FBA inh 30.0 | Mtb FBA confirm 128.0 | GDH-TPI counter-2 112.0
Cc1ccsc1-c1cc2nc(Nc3ccc(F)cc3)n(C)c(=O)c2s1	none (no result: RecA splice inh)
CCOC(=O)C1=C(C)NC(C)=C(C(=O)OCC)C1C(=O)OCC(=O)NCc1ccc(F)cc1	none (no result: RecA splice inh)
O=C(c1cc(-c2cccs2)nc2ccccc12)N1CCN(S(=O)(=O)c2ccccc2)CC1	Mtb FBA inh 57 | Mtb FBA confirm 98 | GDH-TPI counter-2 76
O=C(/C=C/c1ccco1)Nc1nnc(-c2ccco2)s1	none
COc1ccc2c(OC)c3ccoc3nc2c1OC	Mtb FBA inh 96 | Mtb FBA confirm 192 | GDH-TPI counter-2 166
O=C(N/N=C/c1c[nH]c2ccc(Br)cc12)c1ccn(Cc2ccc(Cl)cc2Cl)n1	none
CC(=O)OC(C=C(C)C)C/C(C)=C/COc1c2ccoc2cc2oc(=O)ccc12 (stereo not given)	none (no result: RecA splice inh)
O=S(=O)(O)c1cccc2cccc(Nc3ccccc3)c12	Mtb FBA inh 95.4, GDH-TPI counter-1 30.9 | Mtb FBA confirm active | GDH-TPI counter-2 active
O=C(NCc1ccco1)/C(=C/c1ccccc1)NC(=O)c1ccco1	none
O=C(c1cc(-c2cccs2)nc2ccccc12)N1CCN(S(=O)(=O)c2cccc(F)c2)CC1	Mtb FBA inh 38 | Mtb FBA confirm 123 | GDH-TPI counter-2 92
COc1ccc(/C=N/S(=O)(=O)c2ccc(C)cc2)cc1	none
Cc1ccc2nc3c(cc(C(=O)NC4CCCCC4)c(=N)n3C3CCCCC3)c(=O)n2c1	Mtb FBA inh 71 | Mtb FBA confirm 121 | GDH-TPI counter-2 85
CCC(C)NC(=O)c1cc(-c2cccs2)nc2ccccc12 (stereo not given)	Mtb FBA inh 94 | Mtb FBA confirm 101 | GDH-TPI counter-2 92
COCCCn1c(C(=O)N2CCOCC2)cc2c(=O)n3cccc(C)c3nc21	Mtb FBA inh 72 | Mtb FBA confirm 55 | GDH-TPI counter-2 43
COc1cc(-c2nc3ccc(C)cn3c2NCc2ccccc2)ccc1-c1cccc(Cl)c1	Mtb FBA inh 40 (no result: RecA splice inh) | Mtb FBA confirm inactive | GDH-TPI counter-2 inactive
O=P(O)(Cc1ccccc1)c1ccccc1	none (no result: RecA splice inh)
Cc1nnc(SCC(=O)N2CCCC(C(=O)c3ccc(Cl)cc3)C2)o1 (stereo not given)	none
O=C(CCCCCN1C(=O)c2cccc3cccc(c23)C1=O)NCCCO	Mtb FBA inh 33 | Mtb FBA confirm 97 | GDH-TPI counter-2 73
Cc1c(NC(=O)C(C)OC(=O)c2sc3ccccc3c2Cl)c(=O)n(-c2ccccc2)n1C (stereo not given)	none
N#Cc1c(SCC(=O)Nc2nncs2)sc2c(O)cc(=O)[nH]c12	none (no result: RecA splice inh)
O=C([O-])c1cc(-c2ccccc2)cc(-c2ccccc2)[n+]1Cc1ccccc1	none (no result: Mtb FBA inh, GDH-TPI counter-1)
COc1ccc2oc(C(=O)OCC(=O)N(C)C3CCS(=O)(=O)C3)c(C)c2c1 (stereo not given)	Mtb FBA inh 45 | Mtb FBA confirm 73 | GDH-TPI counter-2 53
COC(=O)c1[nH]c2ccccc2c1Sc1ccccc1	Mtb FBA inh 77 | Mtb FBA confirm 95 | GDH-TPI counter-2 73
CCc1cccc(NC(=O)CC2Oc3ccccc3NC2=O)c1 (stereo not given)	none
O=C(CSc1nnc(-c2ccncc2)o1)Nc1ccc(F)c(F)c1	none (no result: RecA splice inh)
Cc1ccc(Cn2c(C3CCCN3c3nc(-c4ccc(F)cc4)cs3)nc3cc(C(=O)NCCCO)ccc32)cc1 (stereo not given)	Mtb FBA inh 70.1 | Mtb FBA confirm inactive | GDH-TPI counter-2 inactive
